Results on nine molecules are retold here after PubChem BioAssay (NCI).

Test systems include HCT-15 colon; HT29 colon; SNB-75 CNS; SNB-19 CNS; PC-3 prostate; SK-MEL-5 melanoma; UACC-62 melanoma; LOX IMVI melanoma; SK-MEL-28 melanoma; SN12C renal; UO-31 renal; TK-10 renal; ACHN renal; CAKI-1 renal; A498 renal; CCRF-CEM leukemia; MOLT-4 leukemia; SK-MEL-2 melanoma; U251 CNS; EKVX NSCLC.
Assay in all cases: NCI-60 one-dose screen, 48 h (100 = growth as untreated, 0 = no growth, -100 = all killed)
What all share (details): 10 µM unless noted

About 83,000 compounds went through this panel and 20% of them were active in at least one assay; those are over-represented in the sample as a whole.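 Activity criterion: percent growth below 10, measured after cells in 96-well plates were exposed to a single compound concentration for 48 hours.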 Active and inactive are the calls of the source.

`CCC(C)[C@@H]1NC(=O)[C@@H]2CCCN2C(=O)[C@H](Cc2ccccc2)NC(=O)[C@@H]2CCCN2C(=O)[C@H](Cc2ccccc2)NC(=O)[C@@H]2CCCN2C(=O)[C@H](Cc2ccccc2)NC1=O` (stereo partly specified): the growth was 103% (inactive) in the assay with HCT-15 colon; 113% (inactive) with HT29 colon; 76.7% (inactive) in the assay on SNB-75 CNS; 103% (inactive) with SNB-19 CNS; 90.7% (inactive) with PC-3 prostate; 100% (inactive) in the assay on SK-MEL-5 melanoma. The growth in the assay on UACC-62 melanoma was 99.9% (inactive); in the assay with LOX IMVI melanoma, 103% (inactive); in the assay on SK-MEL-28 melanoma, 95% (inactive); in the assay on SN12C renal, 102% (inactive); with UO-31 renal, 105% (inactive); in the assay on TK-10 renal, 104% (inactive). For the same molecule, the growth with ACHN renal was 103% (inactive); in the assay on CAKI-1 renal, 94.1% (inactive); with A498 renal it was 108% (inactive); in the assay on CCRF-CEM leukemia it was 92.7% (inactive); in the assay on MOLT-4 leukemia it was 89.7% (inactive).

For the molecule `Cc1cccc(NC(=O)c2sc3nc4c(cc3c2N)C(=O)CCC4)c1`, the growth with HCT-15 colon is 28.9% (inactive); with HT29 colon, 11.7% (inactive); with SNB-75 CNS, 4.87% (active); with SNB-19 CNS, 42.1% (inactive); in the assay with PC-3 prostate, 27.1% (inactive); with SK-MEL-5 melanoma it was 22.8% (inactive). Moreover, the growth in the assay on UACC-62 melanoma was 22% (inactive); with LOX IMVI melanoma, 54.4% (inactive); in the assay on SK-MEL-28 melanoma, 62.2% (inactive); in the assay with SK-MEL-2 melanoma, 64.7% (inactive); in the assay with SN12C renal, 44.2% (inactive); in the assay on UO-31 renal, 41.2% (inactive). For the same molecule, the growth was 75.6% (inactive) in the assay on TK-10 renal; 51.9% (inactive) in the assay with ACHN renal; -12.2% (active) in the assay on A498 renal; 25.4% (inactive) in the assay with CCRF-CEM leukemia; 51.1% (inactive) with MOLT-4 leukemia.

In the case of `Oc1ccccc1/C=N/Nc1ccc2ccccc2n1`, the growth was 25.2% (inactive) in the assay on HCT-15 colon; 48.9% (inactive) in the assay with HT29 colon; 31.9% (inactive) in the assay with SNB-75 CNS; 67.6% (inactive) in the assay with SNB-19 CNS; 57.3% (inactive) with PC-3 prostate; 51.3% (inactive) in the assay with SK-MEL-5 melanoma. Also, the growth is 40.6% (inactive) with UACC-62 melanoma; 42.3% (inactive) in the assay on LOX IMVI melanoma; 74.1% (inactive) with SK-MEL-28 melanoma; 64.5% (inactive) with SK-MEL-2 melanoma; 61.8% (inactive) with SN12C renal; 62.8% (inactive) in the assay on TK-10 renal. In addition, the growth in the assay on ACHN renal is 40.6% (inactive); in the assay on CAKI-1 renal, 15.3% (inactive); with A498 renal, 107% (inactive); in the assay with CCRF-CEM leukemia, 10.7% (inactive); with MOLT-4 leukemia, 7.34% (active).

Consider `Cc1cc(Nc2nc(N3CCN(C)CC3)nc3ccccc23)n[nH]1`, for which the growth in the assay with HCT-15 colon is 56.5% (inactive); in the assay on HT29 colon, 61.5% (inactive); with SNB-75 CNS, -15.8% (active); in the assay with SNB-19 CNS, 90.8% (inactive); in the assay with PC-3 prostate, 71.6% (inactive); with SK-MEL-5 melanoma it was 89.9% (inactive). The growth with UACC-62 melanoma was 67.9% (inactive); in the assay with LOX IMVI melanoma, 73% (inactive); with SK-MEL-28 melanoma, 68.8% (inactive); with SK-MEL-2 melanoma, 43.5% (inactive); in the assay on SN12C renal it was 68.1% (inactive); with UO-31 renal, 54.9% (inactive). The growth in the assay on TK-10 renal was 54.8% (inactive); in the assay with ACHN renal it was 41.3% (inactive); with CAKI-1 renal, 13.4% (inactive); in the assay on A498 renal, 16.9% (inactive); in the assay with CCRF-CEM leukemia, 65.3% (inactive); in the assay on MOLT-4 leukemia, 69.9% (inactive).

In the case of `c1c2c(cc3c1OCO3)Cc1cc3c(cc1Cc1cc4c(cc1C2)OCO4)OCO3`, the growth in the assay on HCT-15 colon is 103% (inactive); in the assay with HT29 colon, 108% (inactive); in the assay on SNB-75 CNS it was 73% (inactive); in the assay on SNB-19 CNS it was 106% (inactive); in the assay on PC-3 prostate, 99.8% (inactive); with SK-MEL-5 melanoma it was 108% (inactive). In addition, the growth in the assay on UACC-62 melanoma is 108% (inactive); in the assay on LOX IMVI melanoma it was 95.8% (inactive); in the assay on SK-MEL-28 melanoma, 103% (inactive); with SK-MEL-2 melanoma it was 115% (inactive); with SN12C renal, 98.5% (inactive); in the assay on UO-31 renal it was 95.7% (inactive). The growth with TK-10 renal is 116% (inactive); with ACHN renal it was 101% (inactive); with CAKI-1 renal, 89.9% (inactive); in the assay with A498 renal, 107% (inactive); in the assay with CCRF-CEM leukemia, 112% (inactive); with MOLT-4 leukemia it was 116% (inactive).

For the molecule `CCCCCCCCCCCCS(=O)CC(C)O` (stereo unspecified), the growth in the assay on HCT-15 colon is 104% (inactive); in the assay on HT29 colon it was 110% (inactive); in the assay with SNB-75 CNS it was 78.3% (inactive); in the assay on SNB-19 CNS it was 98.6% (inactive); with PC-3 prostate, 99.3% (inactive); in the assay with SK-MEL-5 melanoma, 103% (inactive). The growth in the assay on UACC-62 melanoma is 92.6% (inactive); with LOX IMVI melanoma, 111% (inactive); in the assay with SK-MEL-28 melanoma it was 102% (inactive); in the assay with SK-MEL-2 melanoma, 112% (inactive); with SN12C renal, 106% (inactive); with TK-10 renal, 125% (inactive). Further, the growth in the assay with ACHN renal was 105% (inactive); in the assay on CAKI-1 renal, 110% (inactive); in the assay with CCRF-CEM leukemia, 101% (inactive); with MOLT-4 leukemia, 96.7% (inactive).

For the molecule `Cc1sc2nc3[nH]/c(=C\c4ccc(Cl)cc4)c(=O)n3c(=O)c2c1C`, the growth in the assay with HCT-15 colon is 96.5% (inactive); with HT29 colon, 96.1% (inactive); with SNB-75 CNS, 89.6% (inactive); with SNB-19 CNS, 101% (inactive); with PC-3 prostate, 97.3% (inactive); with SK-MEL-5 melanoma, 99.4% (inactive). Also, the growth was 99.2% (inactive) in the assay on UACC-62 melanoma; 103% (inactive) in the assay on LOX IMVI melanoma; 99.8% (inactive) with SK-MEL-28 melanoma; 98.1% (inactive) in the assay with SN12C renal; 103% (inactive) in the assay on UO-31 renal; 102% (inactive) with TK-10 renal. The growth was 101% (inactive) with ACHN renal; 105% (inactive) with CAKI-1 renal; 99.5% (inactive) with A498 renal; 90.2% (inactive) in the assay with CCRF-CEM leukemia; 94.1% (inactive) in the assay with MOLT-4 leukemia.

As for `CC#CC#Cc1cccc(=O)o1`, the growth in the assay on HCT-15 colon was 36.1% (inactive); with HT29 colon it was 45.3% (inactive); in the assay on SNB-75 CNS, 82.4% (inactive); in the assay with U251 CNS, 75.1% (inactive); in the assay on PC-3 prostate, 78.6% (inactive); in the assay on SK-MEL-5 melanoma, 70.3% (inactive). Further, the growth is 40.8% (inactive) in the assay on UACC-62 melanoma; 61.5% (inactive) in the assay with LOX IMVI melanoma; 23.9% (inactive) in the assay on SK-MEL-28 melanoma; -47.3% (active) with SK-MEL-2 melanoma; 20.7% (inactive) in the assay on EKVX NSCLC; 81.6% (inactive) in the assay on SN12C renal. Further, the growth with UO-31 renal was 40.7% (inactive); with TK-10 renal it was 73.7% (inactive); in the assay with ACHN renal, 68.5% (inactive); in the assay on CAKI-1 renal it was 4.28% (active); in the assay on A498 renal it was 113% (inactive); with CCRF-CEM leukemia, 11.9% (inactive). Further, the growth in the assay on MOLT-4 leukemia is 64.9% (inactive).

Turning to `COc1c(Cl)cc(Cl)cc1Cl`, the growth with HCT-15 colon was 116% (inactive); in the assay with HT29 colon, 108% (inactive); with SNB-75 CNS, 116% (inactive); with SNB-19 CNS, 103% (inactive); in the assay with PC-3 prostate, 111% (inactive); with SK-MEL-5 melanoma it was 109% (inactive). Besides, the growth in the assay on UACC-62 melanoma is 100% (inactive); with SK-MEL-28 melanoma, 127% (inactive); in the assay with SK-MEL-2 melanoma, 117% (inactive); in the assay with SN12C renal it was 100% (inactive); in the assay on UO-31 renal it was 88.4% (inactive); with TK-10 renal it was 109% (inactive). In addition, the growth is 112% (inactive) in the assay with ACHN renal; 126% (inactive) in the assay on CAKI-1 renal; 96.5% (inactive) with A498 renal; 110% (inactive) with CCRF-CEM leukemia; 91.4% (inactive) in the assay with MOLT-4 leukemia.
